The results in this text go back to the supplement of paper PMC6555819.

The test concerns PPARa:RXRa (NR concentration 270 nM, RXRa partner concentration 90 nM). Description: PBM binding z-score (relative to random genomic background probes); higher = stronger binding; sequences stand for … in GC…GCGATTGACAGCGTAGAATGAAGG
In short, it runs like this: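 Binding buffer was PBS pH 7.4 with 2% milk, 0.02% Triton X-100, 1 mM DTT, 0.2 mg/mL BSA and 0.4 mg/ml salmon testes DNA. In it, ligand-free nuclear receptor dimers were incubated 1 h on custom Agilent 4×180K protein-binding microarrays carrying double-stranded probes. Antibodies against each partner (one per run) detected binding, and z-scores were calculated against random background probes after regression normalization of scanned fluorescence.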
As for CCCCGGAGGACAGAAGGTCAGAGCTGTCCGCTTT, the PBM binding z-score is 1.87.

CCTACGGGGCCAAAGGTCATTGATTCCAATGCTC: the PBM binding z-score was 6.04.

As for TAGCCTAGCTCATTCAGGGGCCAGTATAGAAAGC, the PBM binding z-score was -1.13.

TAGCCTAGGTCATTGGGCTAGTATAGTACGCATC registered a PBM binding z-score of 3.63.

ATATGTAGGTTAGGGTCATTCCGAAAGTAGGGAA returned a PBM binding z-score of 5.69.

GACACAGGGTCAGCTAGAGGCCAGAGTATGGAAA: the PBM binding z-score worked out at 4.57.

Regarding CGAACTAGGCCACCAGGACAGTGAAGAGGTTGGA, the PBM binding z-score is 1.98.

The sequence CCGTACGGGTCAAGGTTATAGCACGGGTGGTACG registered a PBM binding z-score of 4.76.

As for CCTACAGGGCCAAAGGTCATTGATTCCAATGCTC, the PBM binding z-score was determined as 5.51.

CCTACTGGGCCATCAGGTGATTGATATCAACGTT: the PBM binding z-score was 0.426.

In turn, ATCGAATGGTCGAAGGTGAGTATACCCACCCGAA returned a PBM binding z-score of 0.153.

With CCTAGTTGGTCAGGAGGTCACAAACCGGATATGA, the PBM binding z-score stood at 3.98.

With ATACGTAGGTTACATCCGGGTCATTCAGGCTATG, the PBM binding z-score was determined as 3.03.

On to CCTTACGGGTCACTGACAGGTCATAGCATTTGGA, for which the PBM binding z-score is 5.36.

Regarding CCTAGTTGGTCAGGAGGCCACACACCGGATATGA, the PBM binding z-score stood at 0.181.

On to CGAACTAGGTCACCTGGACAGTGAAGAGGTTGGA, for which the PBM binding z-score stood at 5.

Consider CGAACTAGGTCACCATGACAGTGAAGAGGTTGGA, for which the PBM binding z-score came to 4.95.

In turn, CCTACTGGGCCAAAAATGTCATTGATGCCGATAA yielded a PBM binding z-score of 0.13.

CGCACTAGGTCACCAGGACAGTGAAGAGGTTGGA registered a PBM binding z-score of 4.91.

Sequence CGAACTATGTCACCAGGACAGTGAAGAGGTTGGA showed a PBM binding z-score of 1.17.

As to ATACCAAGGTTATCGTGAGGTCGTTGATACTAAC, the PBM binding z-score is 2.77.

On to CCTACTGGGCGACGAAAGGTCATTGATTCAGTGA, for which the PBM binding z-score turned out to be 4.31.
